Assay outcomes as filed in PubChem.
This is a sample that favours compounds with a hit; in the whole collection about 0.91% have one here.
TRb-SRC2 inh: qHTS for Inhibitors of the Interaction of Thyroid Hormone Receptor and Steroid Receptor Coregulator 2. Potency, µM (titrated, usually from 106 µM), usual class: inhibitors. 280,000 compounds, 0.065% hits. TRbeta-SRC2 peptide binding, fluorescence polarization; receptor liganded with 1 µM T3. Thyroid hormone receptor beta (Homo sapiens), P10828; further: nearly all actives have a fitted effect of over 50% in size
Target sequence (P10828 whole entry, looked up): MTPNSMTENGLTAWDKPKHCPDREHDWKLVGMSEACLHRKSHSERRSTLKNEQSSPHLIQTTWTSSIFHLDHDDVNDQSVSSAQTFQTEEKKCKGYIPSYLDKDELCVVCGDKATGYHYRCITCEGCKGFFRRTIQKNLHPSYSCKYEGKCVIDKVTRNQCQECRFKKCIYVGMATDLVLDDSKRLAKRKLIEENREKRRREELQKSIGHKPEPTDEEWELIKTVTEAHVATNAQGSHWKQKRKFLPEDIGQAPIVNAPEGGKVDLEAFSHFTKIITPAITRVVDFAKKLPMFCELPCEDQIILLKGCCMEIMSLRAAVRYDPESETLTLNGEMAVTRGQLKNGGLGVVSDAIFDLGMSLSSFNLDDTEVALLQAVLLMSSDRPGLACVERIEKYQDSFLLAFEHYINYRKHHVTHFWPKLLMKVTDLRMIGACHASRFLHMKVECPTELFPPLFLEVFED
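Assay buffer: 20 mM Tris-HCl, 100 mM NaCl, 10% glycerol, 1 mM EDTA, 0.01% NP-40, 1 mM DTT, 1 uM T3, 5% DMSO; TRb LBD 0.6 uM, Texas Red SRC2 20 nM; FP after 5 hr.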
TexasRed fluor: Total Fluorescence Counterscreen for Inhibitors of the Interaction of Thyroid Hormone Receptor and Steroid Receptor Coregulator 2. TRb/SRC2 Texas Red total fluorescence interference. Potency, µM (titrated, usually from 106 µM). 280,000 compounds, 0.29% hits. AID 1479, 2009; active means well fitted curve in either direction with a large enough effect; inconclusive means small, poorly fitted or top-dose-only effect
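Flags fluorescent or light-absorbing compounds by total fluorescence, S + 2P, at 555 nm excitation and 632 nm emission. Mixture: 20 nM Texas Red SRC2 peptide, 0.6 uM human TRb LBD, 1 uM T3, 5% DMSO; compound exposure 5 h at ambient temperature.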
BLM helicase inh: qHTS Assay for Inhibitors of Bloom's syndrome helicase (BLM); Potency, µM (titrated, usually from 56.1 µM), usual class: inhibitors; RecQ-like DNA helicase BLM (Homo sapiens), P54132; recombinant BLM DNA unwinding, fluorescence dequenching; 350,000 compounds, 0.2% hits; further: nearly all actives have a fitted effect of over 35% in size
WRN helicase inh: qHTS for Inhibitors of WRN Helicase; Bifunctional 3'-5' exonuclease/ATP-dependent helicase WRN (Homo sapiens), Q14191; WRN helicase unwinding, fluorescent forked duplex, kinetic; Potency, µM (highest dose often 114 µM), most hits filed as inhibitors; 360,000 compounds, 0.46% hits; AID 651768, 2012; further: nearly all actives have a fitted effect of over 55% in size
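Fluorescence dequenching readout, ex 525 nm/em 598 nm, kinetic mode: forked duplex DNA (100 nM final) with adjacent fluorophore and quencher unwound by WRN (20 nM final) with 2 mM ATP. Compound preincubation 15 min, room temperature.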
RECQ1 inh-1: qHTS Assay for Inhibitors of RecQ-Like Dna Helicase 1 (RECQ1). ATP-dependent DNA helicase Q1 (Homo sapiens), P46063. RECQ1 DNA unwinding, red fluorescence kinetic read. Potency, µM (titrated, usually from 57.3 µM), hits mostly inhibitors. 240,000 compounds, 0.54% hits; further: nearly all actives have a fitted effect of over 30% in size
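50 nM RECQ1T1 preincubated 15 min with compound in Tris pH 8.0 buffer with MgCl2, DTT, Tween-20 and 2.5 ug/ml poly(dI-dC); started with 200 nM TAMRA/BHQ-2 forked duplex and 2 mM ATP. Unwinding read as fluorescence (525/598 nm), two reads 2 h apart.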
APEX1 inh: qHTS Assay for Inhibitors of the Human Apurinic/apyrimidinic Endonuclease 1 (APE1). 350,000 compounds, 0.35% hits. recombinant APE1, TAMRA/BHQ-2 abasic DNA cleavage fluorescence. DNA repair nuclease/redox regulator APEX1 (Homo sapiens), P27695. AID 2517, 2012. Potency, µM (doses to about 65.8 µM), most hits filed as inhibitors; further: nearly all actives have a fitted effect of over 55% in size
Target sequence (P27695 whole entry, looked up): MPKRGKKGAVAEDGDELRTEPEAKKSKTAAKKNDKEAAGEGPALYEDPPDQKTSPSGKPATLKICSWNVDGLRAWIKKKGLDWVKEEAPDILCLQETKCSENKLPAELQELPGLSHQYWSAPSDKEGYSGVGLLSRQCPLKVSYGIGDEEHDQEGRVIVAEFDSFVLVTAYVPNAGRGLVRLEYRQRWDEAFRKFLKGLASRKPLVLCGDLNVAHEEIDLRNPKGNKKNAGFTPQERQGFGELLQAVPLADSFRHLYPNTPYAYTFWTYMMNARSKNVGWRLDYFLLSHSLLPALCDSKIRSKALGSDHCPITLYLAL
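APE1 at 0.75 nM final was preincubated with compound 15 min at room temperature, then 50 nM double-stranded THF abasic-site substrate (5'-TAMRA/3'-BHQ-2) was added. Fluorescence (ex 525/em 598 nm) was read kinetically; third-minus-first read gave activity.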
RECQ1 conf: Confirmation qHTS Assay for Inhibitors of RecQ-Like Dna Helicase 1 (RECQ1) | 610 compounds, 28% hits | Potency, µM (highest dose often 229 µM), most hits filed as inhibitors | RECQ1 helicase DNA unwinding, fluorescence | AID 2708, 2010 | shares compounds with RECQ1 inh-1; further: nearly all actives have a fitted effect of over 45% in size
ADP FP counter: Counterscreen for RECQ1 Inhibitors: ADP Fluorescence Polarization Displacement Assay; ADP fluorescence polarization displacement counterscreen; shares compounds with RECQ1 inh-1; Potency, µM (series often up to 228 µM), usual class: inhibitors; 530 compounds, 27% hits; AID 2711, 2010; further: nearly all actives have a fitted effect of over 45% in size
RECQ1 inh-2: Confirmation qHTS Assay for Inhibitors of RecQ-Like Dna Helicase 1 (RECQ1) - Round 2 Cherry Picks; shares compounds with RECQ1 inh-1; recombinant RECQ1 DNA unwinding, red fluorescence; Potency, µM (highest dose often 119 µM), usual class: inhibitors; 1,100 compounds, 15% hits; AID 504841, 2011; further: nearly all actives have a fitted effect of over 50% in size
Numbers stand for hits; n = inactive; u = inconclusive; x = not tested or not shown; [ ] = remark or other dose. Unless noted, the call rests on the fitted dose curve; in most records, active means well fitted curve in the direction sought with a large enough effect; inconclusive means small, poorly fitted or top-dose-only effect, or another doubt; inactive means no such curve, though single readings can be large; an effect the other way counts as inactive or inconclusive.

SMILES | TRb-SRC2 inh | TexasRed fluor | BLM helicase inh | WRN helicase inh | RECQ1 inh-1 | APEX1 inh | RECQ1 conf | ADP FP counter | RECQ1 inh-2
CCn1c(CSc2nnc3ccccn23)nc2cc(C(=O)O)ccc21 | 7.9µM | 40µM[fluorescent] | n | n | 10µM | n | 45µM | 2µM | 56µM
CCc1ccccc1NC(=O)CCS(=O)(=O)c1ccc(Br)cc1 | x | x | n | n | x | n | x | x | x
N#CCCSC(=S)C1CCCC1=N (stereo unspecified) | x | x | x | n | x | x | x | x | x
Oc1ccccc1-c1nnc(SCCN2CCOCC2)n1Cc1ccccc1 | n | n | n | n | 1.6µM | n | n | n | u
CCOc1ccccc1/C=C\c1nc(O)c([N+](=O)[O-])c(=O)[nH]1 | x | x | n | n | x | n | x | x | x
Cc1ccc(/C=C/C(=O)c2ccc(N3CCOCC3)cc2)s1 | n | n | n | u | u | n | x | x | n
O=C1C(=O)C(c2cc(O)c(O)c(O)c2)Oc2cc(O)cc(O)c21 (stereo unspecified) | x | x | x | x | x | x | 1µM | x | x
CC1CCC/C(=C\Nc2ccc(O)cc2)C1=O (stereo unspecified) | 28µM | n | n | n[11.6 µM] | u | n | x | x | n
CCCN1CCN(CCCNC(=O)Cn2c(-c3cccs3)cc3ccccc32)CC1 | n | u | n | x | x | x | x | x | x
CCCNC(=O)c1ccc2snnc2c1 | n | n | n | n | n | n | x | x | x
O=C(/C=C/c1ccccc1)c1ccccc1 | n | n | n | n | u | n | x | x | x
c1csc(Cc2nn3c(-c4ccncc4)nnc3s2)c1 | n | n | n | u | 10µM | u | x | n | n
COc1ccc(Cl)cc1Nc1nc(N)c2ccccc2n1 | x | x | n | n | x | n | x | x | x
CCNc1ncc2nc(-c3ccc(F)cc3)c(=O)n(CCc3ccccc3)c2n1 | x | x | n | x | 28µM | n | x | x | 79µM
CC(C)(C)n1ncc2c(=O)n(Cc3ccc(SC(F)(F)F)cc3)cnc21 | x | x | x | x | x | n | x | x | x
Cc1ccc(S(=O)(=O)N2[C@@H](c3ccc4c(c3)OCO4)C(C(=O)O)=C[C@H]2CC2CCCC2)cc1 | x | x | x | n | x | n | x | x | x
Cn1c(N)c(C(=O)COC(=O)Cc2cccs2)c(=O)n(C)c1=O | x | x | x | n | x | n | x | x | x
Cc1ccc(NCc2nnc(SCC(=O)O)n2Cc2ccccc2)cc1Cl | n | n | n | n | n | n | n | n | x
Cc1ccc(-n2c(=O)c(C#N)cc3c(=O)n4ccccc4nc32)cc1 | n | n | n | n | 35µM | u | x | x | n
CCCN(CCC)C(=O)Cn1c(=O)n(-c2ccc(Cl)cc2)c(=O)c2c3c(sc21)CCCC3 | n | n | n | x | x | x | x | x | x
CC1=C(C(=O)N2CCCCCC2)CC(CC(=O)NCCN2CCOCC2)C(=O)N1CCCN1CCCC1=O (stereo unspecified) | x | x | x | n | x | x | x | x | x
CCOc1ccc(-c2nn(-c3ccccc3)cc2C2NC(=O)NC(C)=C2C(=O)OC(C)C)cc1 (stereo unspecified) | n | n | n | x | x | x | x | x | x
COc1ccc(/C(C)=N/Nc2ccc(C(=O)O)cc2)cc1OC | n | n | n | n | n | n | x | x | x
O=C(COc1ccc2c3c(c(=O)oc2c1)CCC3)Nc1ccccn1 | x | x | n | n | x | n | x | x | x
CC(C)OB(OC(C)C)OC(C)C | n | n | x | x | x | x | x | x | x
SMILES | TRb-SRC2 inh | TexasRed fluor | BLM helicase inh | WRN helicase inh | RECQ1 inh-1 | APEX1 inh | RECQ1 conf | ADP FP counter | RECQ1 inh-2
Brc1ccccc1CN1CCC(N2CCCCC2)CC1 | n | n | n | n | u | n | x | x | n
COCN(C#N)c1nc(N(C)C)nc(N(C)C)n1 | n | n | n | n | n | n | x | x | x
CC1CC(C)CN(C(=O)COC(=O)CCC(=O)c2cccs2)C1 (stereo unspecified) | x | x | x | n | x | n | x | x | x
O=c1c(OC2OC(CO)C(O)C(O)C2O)c(-c2ccc(O)c(O)c2)oc2cc(O)cc(O)c12 (stereo unspecified) | n | n | n | n[11.6 µM] | n | u | x | x | x
COc1ccc(S(=O)(=O)N2CC(C(=O)O)Oc3ccc(CC(=O)O)cc32)cc1 (stereo unspecified) | n | n | n | n | n | n | n | n | x
O=C(Nc1nc(-c2ccccc2)cs1)c1cccnc1 | n | n | n | n | n | n | x | x | x
NC(=O)C1CCN(c2nc(-c3ccccc3)cs2)CC1 | x | x | x | x | x | n | x | x | x
Cc1cc2cc(CNS(=O)(=O)c3ccccc3)ccc2n1C | 45µM | 50µM[fluorescent] | n | u | u | n | x | x | u
CC(=O)/C(=N\Nc1ccc(Cl)cc1)Sc1nnc(-c2ccccc2)n1-c1ccccc1 | n | n | n | n | n | n | x | x | x
Cc1cc(NS(=O)(=O)c2ccc(NC(=O)CCCOc3ccccc3C)cc2)nc(C)n1 | x | x | n | u | x | n[12.4 µM] | x | x | x
CCn1c(=O)c(-c2cc(=O)[nH][nH]2)c(O)c2ccccc21 | n | n | n | n | 25µM | n | x | x | n
CCCCCCOC1(c2ccccc2)OC(=O)c2ccccc21 (stereo unspecified) | n | n | n | n | 40µM | n | x | x | n
O=C1C(Cl)=C(N2CCCCC2)C(=O)C(Cl)=C1c1cnc(N2CCCCC2)s1 | n | n | 14µM | u | 16µM | 20µM | 50µM | 45µM | x
Cc1cc(Br)ccc1NC(=O)CNC(=O)CSc1nccn1C | x | x | x | n | x | n | x | x | x
COC(=O)c1ccc(I)cc1S(=O)(=O)NC(=O)Nc1nc(C)nc(OC)n1 | n | n | x | x | x | x | x | x | x
